Our source for the Potency and outcome values is PubChem BioAssay (Tox21).

Experiment [1] can be described thus: qHTS assay to identify small molecule agonists of the RXR signaling pathway - cell viability counter screen (AID 1159529). Also: series mostly up to about 77 µM; nearly all actives have a fitted effect of over 50% in size. Put shortly: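 CellTiter-Glo luminescence gave viability in the wells also read for beta-lactamase. Cells (RXR-alpha-UAS-bla HEK 293T, 2% charcoal-stripped FBS medium) had 5 hr plating, then 16 hr compound exposure at 37 C; tetraoctyl ammonium bromide served as positive control.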
For orientation: qHTS replaces the single test concentration by a dilution series.

Experiment [2] can be described thus: qHTS assay to identify small molecule antagonists of the retinoid acid receptor (RAR) signaling pathway - cell viability counter screen (AID 1159551). Also: nearly all actives have a fitted effect of over 35% in size. Put shortly:
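Retinol-stimulated (1 uM final) C3RL4 cells, compound 6 h, 37 C; readout CellTiter-Glo luminescence (ATP) after 30 min RT incubation.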

Experiment [3] is described as follows: qHTS assay to identify small molecule antagonists of the retinoic acid receptor (RAR) signaling pathway (AID 1159552; also: nearly all actives have a fitted effect of over 50% in size). Summed up:
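Luminescent RARE reporter read-out in C3RL4 cells: 6 hr co-treatment at 37 C of test compounds with retinol at 1 uM final. Cells plated overnight beforehand; luciferase reagent incubated 30 min at room temperature before reading.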

A short description of experiment [4]: qHTS assay to identify small molecule agonists of the retinoic acid receptor (RAR) signaling pathway (AID 1159553). Summed up: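 Reporter readout comes from luciferase under RARE control in C3RL4 cells; compound exposure lasts 6 hr at 37 C in 5% CO2, and luminescence is recorded following a 30 min room-temperature incubation with reagent.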
Experiment [5] can be described thus: qHTS assay to identify small molecule antagonists of the estrogen related receptor (ERR) signaling pathway from Tox21 library - cell viability counter screen (AID 1224834). Also: nearly all actives have a fitted effect of over 30% in size. Summed up: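 After 17.5 h of compound exposure at 37 C, ERR cells are incubated with CellTiter-Fluor for 30 min and fluorescence intensity serves as the viability measure.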
Experiment [6] deals with Luciferin 4-monooxygenase (Photinus pyralis) (UniProt P08659). Nature of the experiment: qHTS assay to identify small molecule inhibitors of firefly luciferase (AID 1224835). Also: nearly all actives have a fitted effect of over 25% in size. Also: potency is read from the fitted curve at half-maximal effect. Summed up:
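Inhibition of purified Photinus luciferase is measured by luminescence. Substrate levels (D-luciferin, ATP) sit at their KM values. Each compound is tested in a concentration series.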

The nature of experiment [7]: qHTS assay to identify small molecule agonists of the constitutive androstane receptor (CAR) signaling pathway - cell viability counter screen (AID 1224836). Also: nearly all actives have a fitted effect of over 45% in size. Also: potency is read from the fitted curve at half-maximal effect. Put shortly: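 Cell viability multiplexed with the CAR agonist screen: CellTiter-Fluor fluorescence after 23 hr at 37 C. HepG2-CYP2B6-hCAR cells got compounds at 15 concentrations with PK11195 at 0.75 uM final.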

The nature of experiment [8]: qHTS assay to identify small molecule antagonists of the constitutive androstane receptor (CAR) signaling pathway - cell viability counter screen (AID 1224837). Also: nearly all actives have a fitted effect of over 45% in size. Also: potency is read from the fitted curve at half-maximal effect. Put shortly:
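Counter screen run in HepG2-CYP2B6-hCAR cells: 4 hr settle, compound titration (15 concentrations) with 50 nM CITCO, 23 hr at 37 C/5% CO2, CellTiter-Fluor fluorescence.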

The target in experiment [9] is Nuclear receptor subfamily 1 group I member 3 (Homo sapiens) (UniProt Q14994). Nature of the experiment: qHTS assay to identify small molecule antagonists of the constitutive androstane receptor (CAR) signaling pathway (AID 1224838).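 Also: HepG2 cells stably expressing hCAR with CYP2B6 luciferase reporter stimulated by CITCO; nearly all actives have a fitted effect of over 40% in size.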 Summed up: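 Cell line: HepG2 double-stable for hCAR and CYP2B6-2.2kb reporter. Agonist: CITCO, 50 nM final. Compounds: 15 concentrations, 24 h, 37 C. Detection: ONE-Glo luminescence.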

Experiment [10] in a line: qHTS assay to identify small molecule antagonists of the estrogen related receptor signaling pathway with the pleiotropic PPARgamma coactivator (PGC) from Tox21 10K library - cell viability counter screen (AID 1224840; active = well fitted cell-killing curve with a large enough effect in the repeat runs, not every such curve was filed as active; also: nearly all actives have a fitted effect of over 40% in size). Put shortly:
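Following seeding of 2,000 PGC/ERR cells/well and 6 hours' incubation, test compounds were delivered in DMSO. The plates then sat 17.5 hours at 37 C before a fluorogenic live-cell protease reagent (CellTiter-Fluor) was read after 30 min.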

The target in experiment [11] is Thyrotropin receptor (Homo sapiens) (UniProt P16473). In words: qHTS assay to identify small molecule agonists of the thyroid stimulating hormone receptor (TSHR) signaling pathway (AID 1224843; calls by dose curve; also: nearly all actives have a fitted effect of over 45% in size). Summed up:
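HEK293 cells stably bearing the thyrotropin receptor were plated at 800 cells/well and challenged with compound (30 min, RT). Accumulated cAMP was quantified via cAMP-d2 competing for cryptate-tagged antibody.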

The target of experiment [12] is Nuclear receptor subfamily 1 group I member 3 (Homo sapiens) (UniProt Q14994). Nature of the experiment: qHTS assay to identify small molecule agonists of the constitutive androstane receptor (CAR) signaling pathway (AID 1224839).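 Also: HepG2 cells stably carrying human CAR and a CYP2B6 luciferase reporter; series mostly up to about 92 µM; nearly all actives have a fitted effect of over 15% in size.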 Summed up: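 Luminescent ONE-Glo read-out after 24 hr, 37 C exposure of double-stable HepG2-CYP2B6-hCAR reporter cells to a 15-point compound series, in the presence of 0.75 uM PK11195 (final).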

Experiment [13] in a line: qHTS assay to identify small molecule antagonists of the estrogen related receptor signaling pathway with the pleiotropic PPARgamma coactivator (PGC) from Tox21 10K library (AID 1224841; call rule not given here; also: series mostly up to about 92 µM; actives are mostly falling curves and most rising ones were filed inactive; nearly all actives have a fitted effect of over 50% in size). Put shortly: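 qHTS antagonist format: PGC/ERR cells, 2k/well, compound in DMSO by pin transfer after 6 h attachment, 18 h treatment at 37 C, One-Glo luminescence read at 30 min.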
Experiment [14] is described as follows: qHTS assay to identify small molecule agonists of the estrogen related receptor signaling pathway with the pleiotropic PPARgamma coactivator (PGC) from Tox21 10K library (AID 1224842). Also: nearly all actives have a fitted effect of over 15% in size. Put shortly: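 Luminescence from One-Glo (30 min, room temperature) measured after PGC/ERR cells had 18 h at 37 C with pinned compound (23 nL in DMSO). Cells had been seeded at 2,000 per well and pre-incubated 6 h.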

Experiment [15] in a line: qHTS assay to identify small molecule antagonists of the estrogen related receptor (ERR) signaling pathway - cell viability counter screen (AID 1224818). Also: series mostly up to about 46 µM. Summed up: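 After a 6 h pre-incubation, ERR cells were dosed by pin tool with compounds, positive/negative controls or DMSO alone. Following 17.5 h at 37 C and 30 min with CellTiter-Fluor, fluorescence was recorded.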

Experiment [16] in a line: qHTS assay to identify small molecule antagonists of the estrogen related receptor (ERR) signaling pathway (AID 1224819;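 also: luminescence from an ERR-driven luciferase reporter measured with One-Glo reagent; series mostly up to about 46 µM; nearly all actives have a fitted effect of over 50% in size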). Put shortly:
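Luminescence readout (One-Glo, 30 min, RT) of ERR cell line after 18 h compound exposure at 37 C; cells seeded 2,000/well, pre-incubated 6 h, compounds pinned from DMSO stocks.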

Experiment [17] can be described thus: qHTS assay to identify small molecule agonists of the estrogen related receptor (ERR) signaling pathway (AID 1224820). Summed up:
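Quantitative HTS of the LOPAC library used NTP ERR reporter cells treated 18 h at 37 C. Signal is luminescence after One-Glo addition and a 30 min room-temperature incubation.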

Experiment [18] has as its system estrogen-related receptor alpha (ERRalpha) with PGC-1alpha coactivator, human. Nature of the experiment: qHTS assay to identify small molecule antagonists of the estrogen related receptor signaling pathway with the pleiotropic PPARgamma coactivator (PGC) (AID 1224821; calls by dose curve). Put shortly:
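Quantitative HTS for antagonism: PGC/ERR cells received compounds after 6 h attachment and were incubated 18 h at 37 C, with luminescence (One-Glo) as the endpoint.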

A short description of experiment [19]: qHTS assay to identify small molecule antagonists of the estrogen related receptor signaling pathway with the pleiotropic PPARgamma coactivator (PGC) cell viability counter screen (AID 1224822; also: series mostly up to about 46 µM). Put shortly:
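PGC/ERR cells were plated at 2,000 per well and allowed 6 h to settle before compound addition. Following 17.5 h at 37 C, CellTiter-Fluor reagent was added and fluorescence was read 30 min later.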

A short description of experiment [20]: qHTS assay to identify small molecule agonists of the estrogen related receptor signaling pathway with the pleiotropic PPARgamma coactivator (PGC) (AID 1224823). Summed up:
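Cell-based luciferase assay in the NTP-supplied PGC/ERR line, 2,000 cells/well; 18 h compound exposure at 37 C, luminescence after One-Glo.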

Results filed as inconclusive are left out. Values without a mark were called inactive. Calls of active or inactive are those of the source. Unless noted, calls follow the shape of the dose curve; as a rule, active = well fitted curve in the direction sought with a large enough effect in the repeat runs; inconclusive = weak or mixed curves; inactive = no such curve, though single readings can be large; an effect the other way counts as inactive or inconclusive.

Luciferin 4-monooxygenase (Photinus pyralis), sequence (P08659 whole entry, looked up): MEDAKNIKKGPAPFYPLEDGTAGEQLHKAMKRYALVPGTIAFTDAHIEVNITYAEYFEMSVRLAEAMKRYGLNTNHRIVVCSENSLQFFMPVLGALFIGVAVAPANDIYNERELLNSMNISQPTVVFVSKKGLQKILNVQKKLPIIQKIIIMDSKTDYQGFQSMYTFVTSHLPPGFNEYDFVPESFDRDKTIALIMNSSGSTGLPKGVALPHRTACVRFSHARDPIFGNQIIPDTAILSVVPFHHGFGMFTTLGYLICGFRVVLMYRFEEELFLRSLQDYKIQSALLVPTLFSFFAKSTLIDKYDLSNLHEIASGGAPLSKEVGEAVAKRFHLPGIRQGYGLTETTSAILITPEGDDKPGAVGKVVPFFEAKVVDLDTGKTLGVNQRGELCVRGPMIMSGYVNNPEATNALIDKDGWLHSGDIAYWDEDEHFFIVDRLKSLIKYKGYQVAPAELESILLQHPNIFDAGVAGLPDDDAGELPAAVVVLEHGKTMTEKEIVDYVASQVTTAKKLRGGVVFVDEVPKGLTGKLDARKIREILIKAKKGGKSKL
Thyrotropin receptor (Homo sapiens), sequence (P16473 whole entry, looked up): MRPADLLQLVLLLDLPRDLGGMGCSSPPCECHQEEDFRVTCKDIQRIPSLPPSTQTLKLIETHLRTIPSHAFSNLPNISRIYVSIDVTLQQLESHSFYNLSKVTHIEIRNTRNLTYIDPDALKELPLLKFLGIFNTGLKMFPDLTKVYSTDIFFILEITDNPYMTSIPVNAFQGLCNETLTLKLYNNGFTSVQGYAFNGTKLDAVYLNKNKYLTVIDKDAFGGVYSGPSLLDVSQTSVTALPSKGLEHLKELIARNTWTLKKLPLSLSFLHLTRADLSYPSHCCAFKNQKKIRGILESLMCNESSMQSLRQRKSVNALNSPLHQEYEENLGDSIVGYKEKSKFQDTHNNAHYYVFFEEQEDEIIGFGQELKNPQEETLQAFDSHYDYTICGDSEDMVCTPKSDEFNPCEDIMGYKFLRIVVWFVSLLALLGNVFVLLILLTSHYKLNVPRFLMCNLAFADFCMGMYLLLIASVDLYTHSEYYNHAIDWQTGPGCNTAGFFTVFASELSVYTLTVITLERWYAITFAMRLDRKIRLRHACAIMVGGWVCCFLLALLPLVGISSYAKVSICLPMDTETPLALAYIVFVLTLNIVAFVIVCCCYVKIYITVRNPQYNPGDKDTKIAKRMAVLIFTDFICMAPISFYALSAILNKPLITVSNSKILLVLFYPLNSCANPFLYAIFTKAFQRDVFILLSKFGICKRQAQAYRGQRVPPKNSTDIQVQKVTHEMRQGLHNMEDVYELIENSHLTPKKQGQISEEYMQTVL
Nuclear receptor subfamily 1 group I member 3 (Homo sapiens), sequence (Q14994 whole entry, looked up): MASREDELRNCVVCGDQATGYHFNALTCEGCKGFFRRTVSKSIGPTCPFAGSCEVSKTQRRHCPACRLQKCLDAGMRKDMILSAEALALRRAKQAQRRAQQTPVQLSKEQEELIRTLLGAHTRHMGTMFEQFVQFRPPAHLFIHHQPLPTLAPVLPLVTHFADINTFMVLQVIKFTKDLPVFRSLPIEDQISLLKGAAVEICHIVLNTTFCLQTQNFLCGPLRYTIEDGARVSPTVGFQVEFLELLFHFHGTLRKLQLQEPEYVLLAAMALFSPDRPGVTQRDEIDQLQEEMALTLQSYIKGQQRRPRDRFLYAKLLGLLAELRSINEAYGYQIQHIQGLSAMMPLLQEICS

For the molecule `CC(C)(C)c1cc(CCC(=O)OCC(COC(=O)CCc2cc(C(C)(C)C)c(O)c(C(C)(C)C)c2)(COC(=O)CCc2cc(C(C)(C)C)c(O)c(C(C)(C)C)c2)COC(=O)CCc2cc(C(C)(C)C)c(O)c(C(C)(C)C)c2)cc(C(C)(C)C)c1O`, the Potency result in [1], in [2], in experiment [3], in experiment [4], in [5] and in experiment [6] was “inactive” throughout. For the same molecule, the Potency result in [7], in experiment [8], in [9], in experiment [10] and in experiment [11] was “inactive” throughout.

Take `CCCc1ccccc1`: the Potency entry in [1], in experiment [2], in experiment [3], in experiment [4], in experiment [5] and in [6] was “inactive” throughout. The Potency entry in experiment [7], in experiment [8], in [12], in [10], in experiment [13] and in [14] was “inactive” each time.

With `N[C@H]1C(O)O[C@H](CO)[C@H](O)[C@@H]1O` (some centres undefined), the Potency entry in [1], in experiment [2], in [3], in experiment [4], in [5] and in experiment [6] was “inactive” each time. Besides, the Potency result in [7], in experiment [8], in [9], in [12], in [10] and in experiment [13] was “inactive” throughout. Further, the Potency entry in experiment [14] and in experiment [11] was “inactive” throughout.

Consider `NC(N)=N/N=C/c1c(Cl)cccc1Cl`, for which the Potency entry in experiment [1], in experiment [2], in experiment [3], in experiment [4], in [6] and in [9] was “inactive” throughout. Further, the Potency entry in experiment [12], in experiment [10], in experiment [13] and in experiment [14] was “inactive” throughout. For the same molecule, the molecule was classed as inactive in [15], in experiment [16], in experiment [17], in experiment [18], in experiment [19] and in experiment [20]. Besides, the Potency in experiment [7] and in experiment [8] was 23.7 µM (active) in each case.

`CC(=O)/C(C)=C/C1C(C)=CCCC1(C)C` (centres undefined): the Potency entry in experiment [1], in [2], in [3], in experiment [4], in experiment [5] and in experiment [6] was “inactive” in each case. For the same molecule, the Potency entry in [7], in [8], in [9], in experiment [12], in experiment [10] and in experiment [13] was “inactive” throughout. The Potency entry in experiment [14] and in experiment [11] was “inactive” in each case.

As for `NC1CCN(c2nc3c(cc2F)c(=O)c(C(=O)O)cn3-c2ccc(F)cc2F)C1` (centres undefined), the Potency result in experiment [1], in experiment [2], in experiment [3], in experiment [4], in experiment [5] and in [6] was “inactive” throughout. The Potency result in experiment [7], in [8], in experiment [9] and in [10] was “inactive” in each case.

In the case of `Cc1cccc(C(C)(C)C)c1O`, the Potency entry in experiment [1], in [2], in experiment [3], in [4], in experiment [5] and in experiment [6] was “inactive” throughout. Also, the Potency result in [7], in experiment [8], in experiment [9] and in experiment [10] was “inactive” throughout.

Take `CCOC(=O)CC(=O)c1cc(F)c(Cl)nc1Cl`: the Potency entry in experiment [1], in [2], in experiment [3], in experiment [4], in [5] and in experiment [7] was “inactive” in each case. For the same molecule, the Potency result in [8], in experiment [12] and in [10] was “inactive” in each case. Besides, the Potency in experiment [6] was 40.9 µM (active).

In the case of `NC(=S)N/N=C/c1cccnc1`, the Potency result in experiment [1], in [2], in experiment [3], in experiment [4], in experiment [5] and in [6] was “inactive” in each case. The Potency result in experiment [7], in experiment [8], in [9], in experiment [12], in experiment [10] and in experiment [13] was “inactive” in each case. The Potency result in experiment [14] was “inactive”.

For the molecule `CCCCCC/C=C/C=O`, the Potency result in experiment [1], in experiment [2], in experiment [3], in experiment [4], in [5] and in experiment [6] was “inactive” in each case. Further, the Potency entry in [7], in experiment [8], in experiment [9], in experiment [10], in experiment [13] and in experiment [14] was “inactive” each time.
